In PubChem BioAssay (Tox21):
Results filed as inconclusive are left out. Unmarked numbers belong to inactive results. The call rests on the fitted dose curve; in most records, active means well fitted cell-killing curve with a large enough effect in the repeat runs; inconclusive means weak or mixed curves, or effect the other way; inactive means flat fitted curve, though single readings scatter.

Experiment: qHTS assay to identify small molecule agonists of the constitutive androstane receptor (CAR) signaling pathway - cell viability counter screen (AID 1224836); further: nearly all actives have a fitted effect of over 45% in size
Conditions: HepG2-CYP2B6-hCAR viability, CellTiter-Fluor, 23 h, PK11195 added to every well; series mostly up to 92.4 µM; viability change, negative = cytotoxic: at the top concentration
Source text: U.S. Tox21 Program National Center for Advancing Translational Sciences [NCATS] NIH Chemical Genomics Center [NCGC] U.S. Environmental Protection Agency [EPA] National Institutes of Environmental Health Sciences [NIEHS] National Toxicology Program [NTP] U.S. Food and Drug Administration [FDA] Tox21 Assay Overview: The constitutive androstane receptor (CAR) is a nuclear receptor which regulates multiple drug metabolizing enzymes (DMEs) and transporters. Activating CAR will generally increase the transcription and subsequent translation of CYP2B6 and CYP3A4. These two DMEs represent about 50% of the drug metabolizing potential in the body. […] Recently, there have also been studies performed indicating CARs role in energy metabolism and cancer therapy. Therefore, inducing CARs activity could have a potential effect on diabetes and cancer. Identifying environmental toxins and compounds which modulate CAR, through the use of the Tox21 10K compound collection, will be an important step in determining the toxicity and potential therapeutic effects these factors will have on the human body. To differentiate true CAR agonists from cytotoxic substances, the assay is multiplexed with a cell viability assay.
Tox21 Assay Protocol Summary: A double-stable (hCAR and CYP2B6-2.2kb) transfected cell line, derived from human hepatoma (HepG2) cells, was utilized for the duration of the quantitative high-throughput screens. The HepG2-CYP2B6-hCAR cells were dispensed at 2500 cells/4 uL/well in 1536-well white solid bottom plates using a Multidrop Combi. After the assay plates were incubated at 37 C/5% CO2 for 4 hrs, 23 nL of compounds at 15 concentrations (from 5-48 columns) or positive control (from 1 to 4 columns) were transferred to the assay plates using a Pintool station. One uL of PK11195 (final concentration = 0.75 uM) was added, using a Flying Reagent Dispenser, inside each well. After a 23 hr incubation period at 37 C/5% CO2, 1 uL of CellTiter-Fluor reagent was added into each well of the assay plates using a Flying Reagent Dispenser. The fluorescence intensity in the plates was then measured using a ViewLux plate reader.
On the % scale 0 is the no-effect control and ±100 the full control effect.

Row | Compound | viability change, negative = cytotoxic
1 | CCN(O)CC | -7.21%
2 | CC(C)OC(C)C | 0.573%
3 | FC(F)(F)C(F)(F)C(F)(F)C(F)(F)C(F)(F)C(F)(F)C(F)(F)C(F)(F)Br | -0.242% [at 42.5 µM]
4 | CC(C)C1=CC2=CC[C@@H]3[C@](C)(CCC[C@@]3(C)C(=O)O)[C@H]2CC1 | 5.31%
5 | CCCOCCC | -3.79%
6 | O=C(O)c1ccccc1Nc1cc(Cl)ccc1C(=O)O | -10% [at 19 µM]
7 | NC(=O)NS(=O)(=O)c1ccc(Cl)cc1 | 3.14% [at 42.5 µM]
8 | CC(C)C(=O)OCC(C)(C)C(O)C(C)C (stereo not given) | 3.59%
9 | C=C(C)C(=O)OCCOP(=O)(O)O | 10.5%
10 | C[C@]12C(=O)OC(=O)[C@H]1[C@H]1C=C[C@@H]2C1 | -3.87%
11 | CCc1nnc(NS(=O)(=O)c2ccc(N)cc2)s1 | 7.2% [at 42.5 µM]
12 | CCCCCCCCc1ccc(S(=O)(=O)O)cc1 | -7.33%
13 | COc1cc(Cl)ccc1Cl | 1.78%
14 | Clc1cccc(-c2cc(Cl)cc(Cl)c2)c1 | 0.893%
15 | CCN(CC)CC1CCCCN1CC(=O)N1c2ccccc2C(=O)Nc2cccnc21 (stereo not given) | 2.04% [at 42.5 µM]
16 | Cc1c[nH]c(=S)[nH]c1=O | -4.19%
17 | CCOC(=O)C1CC(=O)C(=C(O)C2CC2)C(=O)C1 (stereo not given) | 8.62%
18 | CC1=C(CC(=O)O)c2cc(F)ccc2/C1=C\c1ccc(S(C)(=O)=O)cc1 | -3.11% [at 42.5 µM]
19 | CCCNC(C)C(=O)Nc1c(C)csc1C(=O)OC (stereo not given) | 4.78% [at 42.5 µM]
20 | CCC(=O)c1ccc2c(c1)N(CCCN(C)C)c1ccccc1S2 | -18.4% [at 42.5 µM]

Row | Compound | viability change, negative = cytotoxic
21 | CCCS(=O)c1ccc2nc(NC(=O)OC)[nH]c2c1 (stereo not given) | -13.5% [at 42.5 µM]
22 | CN1CCN(N)CC1 | 0.0298% [at 42.5 µM]
23 | CCC/C=C/CO | -9.98%
24 | CC/C=C\CCOC(=O)CCCCC | -2.22%
25 | CCCOc1ccc2c(c1)CC[C@@H]1[C@@H]2CC[C@]2(C)C(OC)CC[C@@H]12 (stereo not given in full) | -1.51% [at 42.5 µM]
26 | CCCN(CCC)C(=O)C(CCC(=O)O)NC(=O)c1ccccc1 (stereo not given) | 8.37% [at 42.5 µM]
27 | Cc1ccccc1C(=O)Nc1ccc(C(=O)N2CCCC(O)c3cc(Cl)ccc32)c(C)c1 (stereo not given) | 1.8% [at 42.5 µM]
28 | CCCc1c2oc(C(=O)O)cc(=O)c2cc2c(=O)cc(C(=O)O)n(CC)c12 | 2.5% [at 42.5 µM]
29 | O=c1[nH]cnc2c1ncn2[C@@H]1O[C@H](CO)[C@@H](O)[C@H]1O | 3.07% [at 42.5 µM]
30 | CCOc1ccc(NC(N)=O)cc1 | 0.829%
31 | O=[N+]([O-])c1nccn1CO[C@@H](CO)[C@H](O)CO | 9.75% [at 42.5 µM]
32 | CC(C)S | -2.06%
33 | C/C(=N\O)[C@@H](C)NCC(C)(C)CN[C@H](C)/C(C)=N/O | 13% [at 42.5 µM]
34 | COc1ccccc1N1CCN(CCCNc2cc(=O)n(C)c(=O)n2C)CC1 | 1.43% [at 42.5 µM]
35 | O=C1Nc2ccc([N+](=O)[O-])cc2C1=O | -15.2%
36 | NCCCN1CCN(CCCN)CC1 | 2.2%
37 | OCC(CBr)(CBr)CBr | -18.4%
38 | CCCCCCCCCC/C=C/C#N | 7.48%
39 | Cc1ccc([N+](=O)[O-])cc1Cl | 2.02%
40 | Nc1cccc(S(=O)(=O)O)c1 | 8.82%
